# Assay outcomes deposited in PubChem by National Center for Advancing Translational Sciences (NCATS).
# MARV entry inh = qHTS for inhibitors of binding or entry into cells for Marburg Virus. Marburg virus pseudotyped entry inhibition, cell reporter. 300,000 tested, 1.8% active. Potency, µM (highest dose often 37.8 µM), without a hit: at the top dose activity change, negative = inhibition, actives largely listed as inhibitors. AID 540276, 2011; calls by dose curve; tested in HEK293 cells; further: potency means the concentration at half of the fitted maximal effect
# Lassa entry inh = qHTS for Inhibitors of binding or entry into cells for Lassa Virus. Lassa virus pseudotype entry inhibition, cell reporter. Potency, µM (top dose mostly 37.9 µM), without a hit: at the highest dose activity change, negative = inhibition, actives largely listed as inhibitors. 300,000 tested, 1.2% active. AID 540256, 2011; calls by dose curve; tested in HEK293 cells; further: potency means the concentration at half of the fitted maximal effect; nearly all actives have a fitted effect of over 50% in size
# HCV inhibitor = qHTS Assay for Inhibitors of Hepatitis C Virus (HCV); Huh7.5.1 HCVcc-Cre infection, luciferase reporter, 44 h; Potency, µM (doses to about 41.8 µM), for inactives: at the highest dose activity change, negative = inhibition, hits mostly inhibitors; 340,000 tested, 3.4% active; active means well fitted inhibition curve with a large enough effect; inconclusive means small, poorly fitted or top-dose-only effect, or another doubt; inactive means no such curve, though single readings can be large or run the other way; further: potency means the concentration at half of the fitted maximal effect
#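 Reporter virus HCVcc-Cre (~0.5 moi) infects cells exposed to compound; seeding density 1,000 cells/well with 4 h settling beforehand. Luminescence, 15 sec read, taken 44 h post-infection following a 15 min RT substrate incubation.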
# FMDV inh = High Throughput Screening for Foot and Mouth Disease Virus Antivirals; FMDV antiviral cell-based qHTS; Potency, µM (doses to about 57.9 µM), without a hit: at the highest dose activity change, negative = inhibition, usual class: inhibitors; 410,000 tested, 1.2% active; AID 1159524, 2015; calls by dose curve; tested in HEK293T cells; further: read-out not given here; potency means the concentration at half of the fitted maximal effect; nearly all actives have a fitted effect of over 45% in size
# HCMV antiviral = qHTS Assay for inhibitors of the human cytomegalovirus (HCMV); HFF cells, HCMV-luciferase reporter, 72 h; stronger effect = lower value; activity change, negative = inhibition, % at 57.5 µM; 410,000 tested, 4.5% active; in the data active means activity change below about -60%; inconclusive means no clear call, values can overlap the other calls; inactive means above about -39%
#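 Human foreskin fibroblasts infected with luciferase-reporter HCMV at MOI 1 PFU/cell, compounds at two doses. Luciferase measured 72 h post infection; normalized to buffer-only basal and Salinomycin (10uM) controls.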
# An asterisk follows results filed as active; ? = inconclusive; · = not tested or not shown; [ ] = remark or other dose. Most compounds without a hit are left out; they make up all but 7.9% or so of the library. On the % scale 0 is the no-effect control and ±100 the full control effect.
SMILES,MARV entry inh,Lassa entry inh,HCV inhibitor,FMDV inh,HCMV antiviral
COc1cc(Cl)c(C)cc1NC(=O)c1nn(C)c2c1CSc1ccccc1-2,1%[46.1 µM],-13%[46.1 µM],·,-8%,?
CCCCCCCNC(=O)C1(CC2CC(c3ccc(Cl)cc3)=NO2)CCNCC1 (centres undefined),·,·,9%,-25%,-100*
O=C(/C=C/c1ccccc1)NC(=S)Nc1ccc(CN2CCOCC2)cc1,?,2%,-18%,?,-76*
CCOC(=O)N1CCC(NC(=O)c2cc(COc3ccc(F)cc3Cl)on2)CC1,-9%,1%,·,-10%,-11
CCOC(=O)c1c(C)oc2nc(C)nc(NCC3CCN(Cc4ccc(C)cc4)CC3)c12,·,17%[46.1 µM],·,-16%,-3
COC(=O)c1nn(-c2ccc3c(c2)CCN3C(C)=O)cc1O,?,2.6µM*,-6%,8.9µM*,?
C=CCNC(=O)c1onc(CSc2ccc(F)c(F)c2)c1C(=O)NCC=C,·,·,-26%,-12%,-66*
CCCCNS(=O)(=O)c1ccc2nc(-c3cccnc3)cc(C(=O)NCCC)c2c1,·,-1%[46.1 µM],·,85%,-66*
CC1(C)Cc2nc(Cl)c(C#N)cc2CO1,-1%[46.1 µM],6%,6%,-23%,-100*
Cc1ccc(NC(=O)c2cccc(S(=O)(=O)N(C)c3ccccc3)c2)cc1S(=O)(=O)N1CCOCC1,?,?,4µM*,?,-70*
CN1C(=O)c2ccccc2Sc2ccc(NC(=O)N3CCN(c4ccc(F)cc4)CC3)cc21,?,-19%[46.1 µM],·,-7%,-97*
CN(c1ccccc1)c1nc(N)c([N+](=O)[O-])c(Nc2ccc(F)cc2)n1,·,·,?,-15%,-15
N#Cc1c(C(F)(F)F)cc(-c2ccccc2)nc1SCCN1CCOCC1,?,-26%,7.9µM*,·,112
COc1ccc(OC)c(Nc2nc(-c3cccc([N+](=O)[O-])c3)nc3ccccc23)c1,9%,4%,13%,5%,?
CCN(CC)S(=O)(=O)c1cccc(NC(=O)Nc2cccc(C(F)(F)F)c2)c1,15µM*,16µM*,2µM*,18µM*,·
O=C(N/N=C\c1c(O)ccc2ccccc12)c1ccc(O)cc1,·,·,?,26%,-98*
CCN(CC)c1ccc(-n2c(C)c(C(C)=O)c(C(C)=O)c2C)cc1,?,?,-20%,?,-63*
COC(=O)c1c(NC(NC(C)=O)C(Cl)(Cl)Cl)sc2c1CCCC2 (centres undefined),?,-18%,11µM*,35µM*,-6
CC1CN(CC(=O)NCCc2ccncc2)Cc2ccccc2O1 (centres undefined),·,·,·,-3%,·
COc1ccc(-n2nc(C(=O)NCC(=O)NC(C)C)c3ccccc3c2=O)cc1Cl,·,·,-11%,0%,-20
CCOc1ccc(NS(=O)(=O)c2ccc3c(c2)N(C(C)=O)CC3)cc1,?,-25%,10%,-12%,-36
CCNC(=O)c1ccccc1NC(=O)c1cccc(S(=O)(=O)N2CCC(C)CC2)c1,?,-16%,10µM*,?,?
CC(=O)N(C)c1ccc(OCC(O)Cn2c(C)nc3ccccc32)cc1 (centres undefined),?,?,11µM*,?,-25
Cc1cc(NC(=O)CCC(=O)N(Cc2cccs2)C(C(=O)NC2CCCC2)c2ccccc2)no1 (centres undefined),11µM*,-18%,?,?,-17
CN(CC(=O)Nc1ccccc1Cl)C(=O)c1cccc(S(=O)(=O)N2CCN(c3ccccc3)CC2)c1,?,?,?,?,-77*
SMILES,MARV entry inh,Lassa entry inh,HCV inhibitor,FMDV inh,HCMV antiviral
CCc1c(C)sc2c1CCN(Cc1cccc(F)c1)C2c1ccccc1 (centres undefined),·,?,·,0%,-78*
NS(=O)(=O)c1ccc(CCNC(=S)NC2CCCC2)cc1,·,·,9%,-5%,80
O=C(Nc1ccccc1OCc1ccccc1)c1ccccc1Br,·,·,11µM*,-9%,1
C1=NCCc2c1[nH]c1ccccc21,?,5µM*,6%,-2%,-95*
COc1ccc(CCNC(=O)c2ccc(Cl)c(S(=O)(=O)N3CCCC3)c2)cc1,·,·,11µM*,?,-74*
CCOC(=O)C1(Cc2cccc(F)c2)CCN(Cc2ccon2)CC1,-23%[46.1 µM],12%,7%,-26%,-38
Cc1ccc(-c2csc(Nc3ccccn3)n2)cc1,2µM*,?,-26%,-62%,-8
COC(=O)c1ccc(CN2C(=O)[C@@]3(CC(C)=CC[C@@H](COc4ccccc4)O3)c3c(Br)cccc32)cc1,-28%[14.2 µM],7%[14.3 µM],·,·,·
COc1ccc(S(=O)(=O)N2CCCC(C(=O)Nc3ccc(OC)c(OC)c3)C2)cc1 (centres undefined),-23%,-23%,?,?,14
O=C(Nc1ccc(Oc2cccnc2)cc1)C1CCN(Cc2cc(Cl)ccc2O)CC1,·,·,?,7.9µM*,-83*
COc1cc(-c2ccc(Nc3ccccc3C(=O)O)c(OC)c2)ccc1Nc1ccccc1C(=O)O,?,?,3%,-23%,-68*
COC(=O)C1=C(C)N(Cc2ccccc2)C(=NCCc2ccc(O)cc2)NC1c1ccc(Br)cc1 (centres undefined),2%[14.2 µM],·,·,·,·
COc1ccc2c(c1)cc1c(=O)n(CC(=O)NCc3ccco3)nc(C)n12,?,·,·,7%,1
Cc1ccc(S(=O)(=O)N(CC(=O)NCCc2ccc(Cl)cc2)c2ccccc2C)cc1,?,?,·,-20%,21
COc1cccc(N2CCN(C(=O)CN3CCSc4ccc(S(=O)(=O)N(C)C)cc43)CC2)c1,·,-9%[46.1 µM],·,-22%,5
COc1ccc(C(=O)Nc2ccc3nc(N4CCOCC4)sc3c2)cc1OC,·,·,?,-9%,88
N#C/C(=C\c1cccc2ccccc12)c1nn(-c2ccccc2)c(N)c1C#N,?,?,-29%,·,·
